Our source for the binding signal values is PMC8384837, “Expanding the binding specificity for RNA recognition by a PUF domain”.

PUM1 PUF domain R3-FFS, sequence (Q14671 828-1176 C935F/R936F/Q939S): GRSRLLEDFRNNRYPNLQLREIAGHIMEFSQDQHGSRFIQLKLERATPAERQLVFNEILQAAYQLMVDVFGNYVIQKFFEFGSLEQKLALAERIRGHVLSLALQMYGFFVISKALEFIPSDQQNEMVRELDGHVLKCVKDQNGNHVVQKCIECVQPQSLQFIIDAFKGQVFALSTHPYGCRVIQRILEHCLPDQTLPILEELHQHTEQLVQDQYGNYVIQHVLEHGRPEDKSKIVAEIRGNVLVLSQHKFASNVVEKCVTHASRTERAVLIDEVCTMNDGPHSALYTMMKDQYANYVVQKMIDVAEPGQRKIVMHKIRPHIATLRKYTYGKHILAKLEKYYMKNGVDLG

This experiment has as its target PUM1 PUF domain R3-FFS (Homo sapiens, UniProt Q14671 828-1176, C935F;R936F;Q939S). Nature of the experiment: yeast three-hybrid, YBZ-1, SC-Leu-His + 0.5 mM 3-AT, 4 days. The note with it: tags: N-Gal4 AD-HA kept; label: inside an RPR1-promoter hybrid RNA with tandem MS2 sites; ssRNA. The essentials: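 Each repeat of the Pumilio-1 PUF domain was randomized at its three base-contacting residues, and these libraries were co-expressed from a centromeric plasmid with matching RNA elements in strain YBZ-1. After four days on SC-Leu (input) or SC-Leu-His + 0.5 mM 3-AT (selection), the repeat regions were PCR-amplified and Illumina-sequenced. The interaction score compares variant frequency between input and selection as a log change, computed in log2 with a pseudocount of 1 for absent variants.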
For the sequence “GGCUAGAACUAGUGGAUCCCCCGGCGCCCGGCGGCUCGAGCCCGGGUAAGUGUAAGUAGUCUGCAUGCCGCCGGGCGCCAUGCCUGCAGGUCGACUCUAGAAAACAUG”, the binding signal is 6.93 log2 enrichment (interaction score).
The figure for “GGCUAGAACUAGUGGAUCCCCCGGCGCCCGGCGGCUCGAGCCCGGGUAAGUGUAAAUAGUCUGCAUGCCGCCGGGCGCCAUGCCUGCAGGUCGACUCUAGAAAACAUG” is 3.99 log2 enrichment (interaction score); for “GGCUAGAACUAGUGGAUCCCCCGGCGCCCGGCGGCUCGAGCCCGGGUAAGUGUAAUUAGUCUGCAUGCCGCCGGGCGCCAUGCCUGCAGGUCGACUCUAGAAAACAUG” it is 5.05 log2 enrichment (interaction score).
